# Data from the supplement of paper PMC12350171.
# Structures can show the parent of a compound that is named as a salt. A number with no mark means an inactive call.
# Legend:
# Details in all cases: 20 µM
# [1] = tested on: Salmonella enterica typhimurium; test: growth AUC normalised to DMSO control (fraction of control); higher = less growth inhibition, active = hit call of the paper
# How it was run: (§1)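 After two anaerobic passages, pathogens were added at a starting OD578 of 0.01 to pre-reduced mGAM plates holding compound at 20 μM with 1% DMSO; hemin and NAD were supplemented for Haemophilus parainfluenzae. Sealed with breathable membranes, plates were read at OD578 hourly for 24 h, in three biological replicates. The trapezoidal rule, applied up to the exponential-to-stationary transition, gave the growth-curve AUC, which was normalised to DMSO controls on the same plate.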
# [2] = tested on: Shigella flexneri; test: as above
# How it was run: as §1
# [3] = tested on: Vibrio cholerae; test: as above
# How it was run: as §1
# [4] = tested on: Yersinia pseudotuberculosis; test: as above
# How it was run: as §1
# [5] = tested on: P. vulgatus RND KO; test: growth AUC normalised to DMSO control (median) (fraction of control); higher = less growth inhibition, active = hit call of the paper
# How it was run: (§2)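 After two overnight anaerobic passages, strains were inoculated at OD578 0.01 into mGAM in 96-well plates containing approved-drug library compounds at 20 μM and 1% DMSO. Growth was followed by reading OD578 hourly for 24 h within an anaerobic incubator. Area under the curve, taken by the trapezoidal rule up to the start of stationary phase, was normalised to same-plate vehicle wells, and the median of three biological replicates is listed.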
# [6] = tested on: P. vulgatus WT; test: as above
# How it was run: as §2
# [7] = tested on: S. enterica typhimurium WT; test: as above
# How it was run: as §2
# [8] = tested on: S. enterica typhimurium tolC KO; test: as above
# How it was run: as §2
# 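For growth AUC normalised to DMSO control (median) in this document: active when median AUC fell below 0.1.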
SMILES,growth AUC normalised to DMSO control [1],growth AUC normalised to DMSO control [2],growth AUC normalised to DMSO control [3],growth AUC normalised to DMSO control [4],growth AUC normalised to DMSO control [5],growth AUC normalised to DMSO control [6],growth AUC normalised to DMSO control [7],growth AUC normalised to DMSO control [8]
COCCOC(=O)C1=C(C)NC(C)=C(C(=O)OC/C=C/c2ccccc2)C1c1cccc([N+](=O)[O-])c1 (stereo unspecified) [Cilnidipine],1.01,1.01,1.03,0.976,0.989,0.98,1.01,1.01
CC(C)NCC(O)c1cc(O)cc(O)c1 (stereo unspecified) [Metaproterenol sulfate],0.995,0.967,0.998,0.988,0.986,1,1.01,0.997
CC(C)(C)NC[C@H](O)c1ccc(O)c(CO)c1 [Levalbuterol hydrochloride],0.95,1.01,1.01,0.992,0.962,0.992,1.01,0.997
COc1cnc(NS(=O)(=O)c2ccc(N)cc2)nc1 [Sulfameter],1,0.986,1.01,1,0.992,1,0.993,0.993
C[C@@H]1[C@H](O)[C@@H](C)/C=C/C=C/C=C/C=C/C=C/C=C/C=C/[C@H](O[C@@H]2O[C@H](C)[C@@H](O)[C@H](N)[C@@H]2O)C[C@@H]2O[C@](O)(C[C@@H](O)C[C@@H](O)[C@H](O)CC[C@@H](O)C[C@@H](O)CC(=O)O[C@H]1C)C[C@H](O)[C@H]2C(=O)O [Amphotericin B],1.02,1.1,1.05,1.02,1.04,1.1,1.01,0.988
CNCCCN1c2ccccc2CCc2ccccc21 [Desipramine hydrochloride],0.974,0.946,0.957,0.986,0.947,0.976,0.964,0.925
CC(C)N1CCN(c2ccc(OCC3COC(Cn4cncn4)(c4ccc(Cl)cc4Cl)O3)cc2)CC1 (stereo unspecified) [Terconazole],0.962,0.982,1,0.989,1.06,1.04,1.01,0.97
CCN(CC)CCCC(C)Nc1ccnc2cc(Cl)ccc12 (stereo unspecified) [Chloroquine diphosphate],0.997,0.982,1.01,1.01,1.02,1.02,1,1
O=C(O)Cc1sc(-c2ccccc2)nc1-c1ccc(Cl)cc1 [Fentiazac],0.993,1.03,1,1.02,0.896,0.947,1,0.98
CN(C)CCC(c1ccc(Br)cc1)c1ccccn1 (stereo unspecified) [Brompheniramine maleate],0.99,1,1.02,1,0.994,0.995,0.977,0.856
CN1CCc2cccc3c2[C@H]1Cc1ccc(O)c(O)c1-3 [R(-) Apomorphine hydrochloride hemihydrate],0.999,1,1.01,1.02,1.02,1.05,1.01,0.983
CC1(C)OC(=O)NC1=O [Dimethadione],0.972,0.995,1.01,0.998,1.02,1,0.99,0.997
CC1CC(OC(=O)c2ccccc2O)CC(C)(C)C1 (stereo unspecified) [Homosalate],1,0.996,1.02,1.01,0.995,1.03,1.01,0.998
CCN(CC)CCNC(=O)c1cc(Br)c(N)cc1OC [Bromopride],1.01,1.01,1.01,1,1,1.01,1.01,1.01
CC(=O)c1ccc2c(c1)N(CCCN1CCC(CCO)CC1)c1ccccc1S2 [Piperacetazine],0.971,1.05,1.03,1.01,1.01,1.02,1,0.948
CCCNC(C)C(=O)Nc1c(C)csc1C(=O)OC (stereo unspecified) [Articaine hydrochloride],0.949,1.03,1.08,1.03,1.04,1.06,1.01,0.997

SMILES,growth AUC normalised to DMSO control [1],growth AUC normalised to DMSO control [2],growth AUC normalised to DMSO control [3],growth AUC normalised to DMSO control [4],growth AUC normalised to DMSO control [5],growth AUC normalised to DMSO control [6],growth AUC normalised to DMSO control [7],growth AUC normalised to DMSO control [8]
c1ccc(CN(CC2=NCCN2)c2ccccc2)cc1 [Antazoline hydrochloride],0.999,1.01,1.01,1,1.03,1.05,0.996,1
CC(CCc1ccc(O)cc1)NCCc1ccc(O)c(O)c1 (stereo unspecified) [Dobutamine hydrochloride],0.988,0.976,0.99,1,0.993,0.999,1.01,0.998
O=C(Nc1ccc([N+](=O)[O-])cc1Cl)c1cc(Cl)ccc1O [Niclosamide],0.995,0.983,0.0756 (active),0.843 (active),0.0144 (active),0.0167 (active),0.992,0.00688 (active)
C=C1C[C@H]2[C@@H]3C=C(C)C4=CC(=O)CC[C@]4(C)[C@H]3CC[C@]2(C)[C@@]1(OC(C)=O)C(C)=O [Melengestrol acetate],0.981,1.05,1.03,1.03,0.993,1.02,1.01,0.961
CN(C)CCC=C1c2ccccc2COc2ccccc21 [Doxepin hydrochloride],1,0.977,0.899,0.994,0.976,0.962,0.997,0.977
Nc1nc(F)nc2c1ncn2[C@@H]1O[C@H](CO)[C@@H](O)[C@@H]1O [Fludarabine],0.963,0.933,0.997,0.988,0.994,0.999,0.994,0.991
CN1CCN(C2=Nc3ccccc3Oc3ccc(Cl)cc32)CC1 [Loxapine succinate],1,0.992,0.907,1.01,0.612,0.478,1.01,0.96
CC(C)(Oc1ccc(C2CC2(Cl)Cl)cc1)C(=O)O (stereo unspecified) [Ciprofibrate],1.01,0.998,0.997,0.995,0.973,0.961,0.992,0.993
CCOC(=O)[C@H](CCc1ccccc1)N[C@@H](C)C(=O)N1[C@H](C(=O)O)C[C@@H]2CCC[C@@H]21 [Ramipril],1.02,1.06,1.07,1.01,0.985,0.99,1.01,1
C[C@@H](O)[C@H]1C(=O)N2C(C(=O)O)=C(S[C@@H]3CN[C@H](C(=O)N(C)C)C3)[C@H](C)[C@H]12 [Meropenem],0.00502 (active),0.0408 (active),0.844,0.0586 (active),0.0122 (active),0.0155 (active),0.00861 (active),0.00577 (active)
Nc1ccc(C(=O)NCC(=O)O)cc1 [Aminohippuric acid],1.03,0.989,0.998,0.997,0.992,1.01,1.01,0.999
O=C1CC2(CCCC2)CC(=O)N1CCCCN1CCN(c2ncccn2)CC1 [Buspirone hydrochloride],1.01,1.08,1.04,1,1.12,1.11,0.986,0.979
CCCc1nn(C)c2c(=O)[nH]c(-c3cc(S(=O)(=O)N4CCN(C)CC4)ccc3OCC)nc12 [Sildenafil],1.02,1.07,1.06,1.03,1.02,1.02,1.02,1
CCCCCN(C)CCC(O)(P(=O)(O)O)P(=O)(O)O [Ibandronate sodium],0.982,0.98,0.992,1.01,0.998,1.01,0.99,1
COc1cc(C)nc(-n2nc(C)cc2OC)n1 [Epirizole],0.997,1,0.981,0.992,0.979,0.999,1,1.01
Cc1cnc(C(=O)O)c[n+]1[O-] [Acipimox],0.983,1,0.982,0.969,1,0.994,1.01,0.992
